In PubChem BioAssay (NCI):
About 79,000 compounds went through this panel and 15% of them were active in at least one assay; those are over-represented in the sample as a whole. Values without a mark were called inactive. Active and inactive are the calls of the source. No stated cut-off is given here; in the data, active means growth inhibition above about 70%; inactive means the rest.

Columns and labels:
[1] = NCI Yeast Anticancer Drug Screen. Data for the rad50 strain (AID 155);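 further: 0% = growth of vehicle-only cultures of the same strain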; details: S. cerevisiae rad50 strain growth inhibition, hits give high values
Summary of the method: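 Relative growth inhibition (compound vs vehicle) was measured in yeast with a defined repair-gene alteration.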

[2] = NCI Yeast Anticancer Drug Screen. Data for the mec2-1 strain (AID 157); details: S. cerevisiae mec2-1 strain, hits give high values
Summary of the method: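 Strain: mec2-1 (DNA repair/cell cycle alteration). Compound exposure, then growth measured; inhibition expressed relative to vehicle.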

[3] = NCI Yeast Anticancer Drug Screen. Data for the sgs1 mgt1 strain (AID 161);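 further: 0% = growth of cultures given vehicle only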; details: S. cerevisiae sgs1 mgt1 strain, hits give high values
Summary of the method: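 Mutant yeast exposed to compound; growth scored against vehicle-only wells.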

[4] = NCI Yeast Anticancer Drug Screen. Data for the cln2 rad14 strain (AID 165);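 further: 0% = growth equal to vehicle treated cultures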; details: S. cerevisiae cln2 rad14 strain, hits give high values
Summary of the method: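 Compounds are applied to the cln2 rad14 yeast strain, and growth is then compared with that of vehicle-treated cultures to give inhibition.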

[5] = NCI Yeast Anticancer Drug Screen. Data for the bub3 strain (AID 167); details: S. cerevisiae bub3 mutant strain, hits give high values
Summary of the method: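 Screening used yeast with an engineered genetic alteration affecting cell cycle control. Compound-exposed cultures were compared with vehicle cultures, and reduced growth was taken as inhibition.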

[6] = NCI Yeast Anticancer Drug Screen. Data for the mlh1 rad18 strain (AID 175); details: S. cerevisiae mlh1 rad18 strain growth inhibition, hits give high values
Summary of the method: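 Read-out is yeast growth inhibition, calculated against vehicle-only controls. The compound was applied to a strain engineered with DNA damage repair alterations.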

[7] = at 5.0 µM (retest, dose inferred, filed as 0.5)
[8] = at 50.0 µM (retest, dose inferred, filed as 5.0)

Compound | growth inhibition [1, 7] [%] | growth inhibition [1, 8] | growth inhibition ([1]; at 50.0 µM) | growth inhibition [2, 7] [%] | growth inhibition [2, 8] | growth inhibition ([2]; at 50.0 µM) | growth inhibition [3, 7] [%] | growth inhibition [3, 8] | growth inhibition ([3]; at 50.0 µM) | growth inhibition [4, 7] [%] | growth inhibition [4, 8] | growth inhibition ([4]; at 50.0 µM) | growth inhibition [5, 7] [%] | growth inhibition [5, 8] | growth inhibition ([5]; at 50.0 µM) | growth inhibition [6, 7] [%] | growth inhibition [6, 8] | growth inhibition ([6]; at 50.0 µM)
[O-][n+]1c2ccccc2nc2cc(Cl)ccc21 | -114 | 11% | 92.2% (active) | -35 | -32% | 21.6% | -53 | 6% | 68.5% | -64 | -46% | 25.6% | -47 | -1% | 48.1% | -105 | -17% | 84.8% (active)
O=C(/C=C/c1cccc2ccccc12)c1cccc([N+](=O)[O-])c1 | 11 | -10% | 12.3% | -25 | -15% | -4.05% | -2 | 2% | 14.3% | 7 | 5% | 0% | -8 | -12% | -5.2% | -12 | -51% | -5.35%
Nc1ccc(C(=O)N/C(=C\C=C\c2ccco2)c2nc3c4c(ccc3[nH]2)C(=O)c2ccccc2C4=O)cc1 | 23 | 75% (active) | 90.8% (active) | 1 | 28% | 62.1% | 3 | 35% | 74.8% (active) | 0 | 9% | 44.7% | 2 | 22% | 31.9% | 10 | 12% | 90.5% (active)
O=C(CC(O)(C(F)(F)F)C(F)(F)F)C(c1ccccc1)C(O)(C(F)(F)F)C(F)(F)F (configuration not stated) | 6 | 82% (active) | 71.8% (active) | 13 | 79% (active) | 91.5% (active) | -3 | 86% (active) | 84.2% (active) | 13 | 92% (active) | 90.5% (active) | -14 | 41% | 83.2% (active) | 5 | 93% (active) | 93.6% (active)
O=S(=O)(Nc1cccc(C2=NCCN2)c1)c1ccc2c(S(=O)(=O)Nc3cccc(C4=NCCN4)c3)cccc2c1 | -3 | 9% | 82.5% (active) | 6 | 2% | 9.45% | -5 | 2% | 88.3% (active) | -1 | 6% | 13.6% | -7 | -12% | 4.8% | -2 | 3% | 78.2% (active)
Nc1nc(-c2ccccc2)nc(Cl)c1I | 0 | 17% | 74.7% (active) | -3 | 24% | 28.9% | 3 | 43% | 78% (active) | 3 | 21% | 15.6% | -10 | 16% | -5.25% | -4 | 21% | 81.4% (active)
C[N+](C)(CCO)Cc1ccccc1 | -4 | 10% | -19.4% | 1 | 0% | 1.6% | -5 | -37% | 11.2% | -1 | 2% | -30.6% | 8 | 39% | 74.2% (active) | -4 | 6% | 34%
CCCCCCCCCCCCCCCCCCOC(=O)Nc1ccc(C)c(NC(=O)OCCCCCCCCCCCCCCCCCC)c1 | -11 | -18% | 70.2% (active) | 6 | -1% | 60.9% | -6 | -11% | 59.8% | 0 | -19% | 26.4% | -3 | -3% | 83.6% (active) | -11 | -9% | 79.2% (active)
O=[N+]([O-])c1ccccc1NC1CCN(CCCC2(c3ccc(F)cc3)OCCO2)CC1 | 11 | 96% (active) | 99% (active) | 7 | 94% (active) | 98% (active) | 16 | 99% (active) | 98.6% (active) | 9 | 94% (active) | 93.3% (active) | 10 | 97% (active) | 41.4% | 11 | 94% (active) | 98.7% (active)
